Drawing on PubChem BioAssay (NCI), this text covers growth inhibition for 21 compounds.

Each structure is given as a SMILES string. About 79,000 compounds went through this panel and 15% of them were active in at least one assay; those are over-represented in the sample as a whole. Unmarked numbers belong to inactive results. The source made the active and inactive calls. No stated cut-off is given here; in the data, active means growth inhibition above about 70%; inactive means the rest.

Assay [1] is described as follows: NCI Yeast Anticancer Drug Screen. Data for the rad50 strain (AID 155).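 Further: 0% = growth of vehicle-only cultures of the same strain.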 Particulars: S. cerevisiae rad50 strain growth inhibition; at 50.0 µM; hits give high values. The method, boiled down:
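Growth of the mutant yeast was measured after compound exposure and referenced to vehicle-treated cultures.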

A short description of assay [2]: NCI Yeast Anticancer Drug Screen. Data for the mec2-1 strain (AID 157). The following applies: S. cerevisiae mec2-1 strain, at 50.0 µM, hits give high values. The method, boiled down: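 Test agents were screened against the mec2-1 yeast strain, with defined DNA repair or cell cycle alteration. Growth was scored as inhibition against vehicle-only controls.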
The nature of assay [3]: NCI Yeast Anticancer Drug Screen. Data for the sgs1 mgt1 strain (AID 161).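 Further: 0% = growth of cultures given vehicle only.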 The following applies: S. cerevisiae sgs1 mgt1 strain, at 50.0 µM, hits give high values. The essentials:
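Mutant yeast exposed to compound; growth scored against vehicle-only wells.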

Assay [4] is described as follows: NCI Yeast Anticancer Drug Screen. Data for the cln2 rad14 strain (AID 165).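 Further: 0% = growth equal to vehicle treated cultures.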 The following applies: S. cerevisiae cln2 rad14 strain, at 50.0 µM, hits give high values. The essentials:
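Growth of compound-exposed yeast (cln2 rad14 genotype) measured and expressed as inhibition relative to vehicle.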

The nature of assay [5]: NCI Yeast Anticancer Drug Screen. Data for the bub3 strain (AID 167). Particulars: S. cerevisiae bub3 mutant strain, at 50.0 µM, hits give high values. The method, boiled down: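 Whole-cell yeast assay. The mutant strain was incubated with compounds, and growth inhibition was determined by comparison with vehicle-treated cells.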
Assay [6] is described as follows: NCI Yeast Anticancer Drug Screen. Data for the mlh1 rad18 strain (AID 175). Particulars: S. cerevisiae mlh1 rad18 strain growth inhibition; at 50.0 µM; hits give high values. The method, boiled down: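 In this whole-cell yeast screen, a strain with altered DNA damage repair is challenged with compound, and its growth is measured against matched vehicle-treated controls.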

As for `COc1cc(NC(C)=O)c2[nH]c3c(C)cc(NC(C)=O)c(C)c3c2c1`, the growth inhibition is -25.6% in assay [1]; -55.1% in assay [2]; -67.2% in assay [3]; -34.5% in assay [4]; -27.6% in assay [5]; -56.7% in assay [6].

`O=C(Nc1cccnc1)c1ccc([N+](=O)[O-])s1`: the growth inhibition was 11.1% in assay [1]; 0.6% in assay [2]; 29.3% in assay [3]; 9.25% in assay [4]; 11.1% in assay [5]; 16.1% in assay [6].

In the case of `C=CCN1C(C)(C)NC(=S)C1(C)C`, the growth inhibition in assay [1] was -20.8%; in assay [2], -4.9%; in assay [3] it was -1.7%; in assay [4] it was -5%; in assay [5], -6%; in assay [6], -2.35%.

On to `O=C(O)/C=C/c1c(Cl)cccc1Cl`, for which the growth inhibition in assay [1] is -14.6%; in assay [2], -8.05%; in assay [3], -11.9%; in assay [4], -37.2%; in assay [5], -18.1%; in assay [6], -5.8%.

Turning to `O=C(Nc1ccc(F)cc1)Nc1ccc(I)cc1`, the growth inhibition in assay [1] is 13.2%; in assay [2] it was 1.15%; in assay [3] it was 5.6%; in assay [4], 15.4%; in assay [5] it was 17.2%; in assay [6] it was 8.95%.

Regarding `S=c1[nH]c(=S)c2[nH]cnc2[nH]1`, the growth inhibition in assay [1] was -7.4%; in assay [2], -5.45%; in assay [3], -7.1%; in assay [4], -7.35%; in assay [5] it was -4.95%; in assay [6] it was -0.3%.

As to `CC12CCC(C/C1=N\NC(N)=O)C2(C)C` (stereo unspecified), the growth inhibition in assay [1] was 4.2%; in assay [2], -16.6%; in assay [3], -18.2%; in assay [4] it was 2.55%; in assay [5], -19.9%; in assay [6], -1.45%.

On to `CC(=O)OC1/C=C(\C)C(OC(C)=O)C/C=C(/C)CCC2C(/C=C/C1=O)C2(C)C` (stereo unspecified), for which the growth inhibition was 78.9% (active) in assay [1]; 74.4% (active) in assay [2]; 78.1% (active) in assay [3]; 64.1% in assay [4]; 71.2% (active) in assay [5]; 74% (active) in assay [6].

For `CN(C)C(=O)NC(=S)N(C)C`, the growth inhibition in assay [1] is -4.05%; in assay [2], -10.3%; in assay [3], -9.85%; in assay [4] it was -13.2%; in assay [5], 4.05%; in assay [6], 4.95%.

For `CCSc1nc(COC(=O)NC)c(COC(=O)NC)n1C`, the growth inhibition in assay [1] was 4.9%; in assay [2] it was -4.25%; in assay [3] it was 8.25%; in assay [4] it was -4.15%; in assay [5], 10.7%; in assay [6], 3.65%.

Regarding `O=[N+]([O-])c1ccc(P(=O)(Nc2ccc3ccccc3c2)Nc2ccc3ccccc3c2)cc1`, the growth inhibition is 34.5% in assay [1]; 15.2% in assay [2]; 15.5% in assay [3]; 0.2% in assay [4]; 13.1% in assay [5]; 46.5% in assay [6].

As for `CC(C)(C)N1CC(C(O)c2ccccc2)C1c1ccccc1` (stereo unspecified), the growth inhibition in assay [1] was -8.05%; in assay [2], 0.25%; in assay [3], -17.2%; in assay [4], -13.6%; in assay [5], -11.4%; in assay [6] it was -2.5%.

On to `CCCCn1c(=O)c2c(ncn2C)n(C)c1=O`, for which the growth inhibition in assay [1] is 16.8%; in assay [2], 16.6%; in assay [3], 9.75%; in assay [4] it was -9.25%; in assay [5], -2.45%; in assay [6], 6.2%.

With `CNC1C(=O)C(C)C(O)(C(CC(C)C(O)/C=C/C=C/CNC(=O)C(C)(C)C(O)\C(C)=C/C=C\C=C\Cc2cnc(C)o2)OC)C12C(=O)OC2COC` (stereo unspecified) (tested in a mixture with another compound), the growth inhibition in assay [1] was 2.6%; in assay [2], -22.1%; in assay [3] it was -7.75%; in assay [4] it was 2.95%; in assay [5] it was 12.9%; in assay [6], 6.35%.

As for `O=C1C=C(Nc2ccc(Cl)cc2C(=O)c2ccccc2)c2ccccc2C1=O`, the growth inhibition in assay [1] is 3%; in assay [2], -11.7%; in assay [3], -6.9%; in assay [4], 22.2%; in assay [5] it was -6.55%; in assay [6], -2.9%.

For `Cc1ccc(NC2=CC(=O)C(=O)c3ccccc32)cc1C`, the growth inhibition was 35% in assay [1]; 13.1% in assay [2]; 19.4% in assay [3]; 11.4% in assay [4]; 34% in assay [5]; 26.5% in assay [6].

In the case of `CC1OC(n2cc(Cl)c(=O)[nH]c2=O)C=C(OC(=O)c2ccccc2)C1=O` (stereo unspecified), the growth inhibition was -18.6% in assay [1]; -27.4% in assay [2]; -24.9% in assay [3]; -16.8% in assay [4]; -22.4% in assay [5]; -28.9% in assay [6].

For `CCC(C)(C)c1ccc(OCCCCNC(=O)c2ccc3ccccc3c2O)c(C(C)(C)CC)c1`, the growth inhibition in assay [1] is -7.65%; in assay [2], 2.05%; in assay [3], -14.2%; in assay [4], -37.1%; in assay [5] it was -18.2%; in assay [6] it was 3.15%.

As to `COc1ccc2c(=O)c(O)c(-c3ccccc3)oc2c1`, the growth inhibition in assay [1] was 22.8%; in assay [2], -18.9%; in assay [3], 42.5%; in assay [4] it was 10.4%; in assay [5], 15.2%; in assay [6], 8.25%.

Regarding `O=C(C[n+]1cccc(C(=O)Nc2ccc(Cl)cc2)c1)Nc1ccccc1`, the growth inhibition in assay [1] is -10.9%; in assay [2], -13.7%; in assay [3], -2.45%; in assay [4], 15.2%; in assay [5], -4.35%; in assay [6] it was 0.65%.

For the compound `C/C(=N\[N+](C)(C)C)c1ccc(C)c(C)c1`, the growth inhibition in assay [1] was 9.45%; in assay [2] it was -38%; in assay [3], -23.2%; in assay [4], 17.9%; in assay [5], -56.2%; in assay [6], -5%.
